Compound activity (PubChem)
Sampled rows, rich in hits. Any-hit rate of the full collection: about 13%.
RAM inhibit = inhibitors of the yeast RAM network. inhibition, % at 50 µM. 1.8% of 190,000 active. S. cerevisiae dse1pr::URA3 reporter, 5-FOA growth OD615, 2 d; analog-sensitive cbk1-as2 kinase mutant strain;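 active means inhibition above a set limit, 3 SD over mean compound inhibition, cut at about 8.4% in these data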;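 further: inhibition rescues growth on 5-FOA so higher OD means more RAM inhibition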
L major viab = inhibitors of Leishmania major promastigote growth. Leishmania major promastigotes, resazurin fluorescence viability. inhibition, % at 10 µM. 9% of 200,000 active; in the data active means inhibition above about 50%;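 further: promastigotes grown with compound for 44 hours at 28 °C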
CHOP inhibitor = blocks CHOP induction under ER stress. CHO-K1 CHOP-promoter luciferase, tunicamycin-induced, 15-18 h. inhibition, % at 10 µM. 3.8% of 220,000 active;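 active means compounds that reduced the stress-induced luciferase reporter signal by more than about 70% of percent inhibition, limit read from the data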
WT yeast gro inh = growth inhibition of WT yeast, mitochondrial fusion screen | 2.1% of 190,000 active | mitochondrial fusion phenotypic screen, WT strain | inhibition, % at 10 µM; in the data active means inhibition above about 58%; tested in S. cerevisiae
A number is an active result.

What do the screens show for `O=c1c2ccccc2nc(/C=C/c2ccc3c(c2)OCO3)n1-c1cccc(O)c1`?
RAM inhibit: inactive; L major viab: inactive; CHOP inhibitor: inactive; WT yeast gro inh: inactive

What do the screens show for `CCOC(=O)c1nsnc1NCCCl`?
RAM inhibit: inactive; L major viab: inactive; CHOP inhibitor: inactive; WT yeast gro inh: inactive

How did CCOC(=O)C(O)(c1ccc(NC(=S)NC(=O)c2ccc(Cl)cc2Cl)cc1)C(F)(F)F (stereo not drawn) do in these assays?
RAM inhibit: inactive; L major viab: 66.9; CHOP inhibitor: inactive; WT yeast gro inh: inactive

Results for O=[N+]([O-])c1ccc(N2CCNCC2)cc1NCc1ccco1 ?
RAM inhibit: inactive; L major viab: 100.6; CHOP inhibitor: inactive; WT yeast gro inh: inactive

How did COc1ccc(C(=O)C2CCCN(Cc3cnc(C)s3)C2)cc1OC (stereo not drawn) do in these assays?
RAM inhibit: inactive; L major viab: 81.4; CHOP inhibitor: inactive; WT yeast gro inh: inactive

What do the screens show for `CCCC[N+]1(C)C2CC(OC(=O)[C@H](CO)c3ccccc3)CC1C1OC12` (stereo partly drawn)?
CHOP inhibitor: inactive

How did O=C(CCN1C(=O)COc2ccccc21)N1CCC2(CC1)OCCO2 do in these assays?
RAM inhibit: inactive; L major viab: inactive; CHOP inhibitor: inactive; WT yeast gro inh: inactive

Results for CN1CCN(C(=O)COc2ccc(N(C)S(=O)(=O)c3ccc(F)cc3)cc2)CC1 ?
RAM inhibit: inactive; L major viab: inactive; CHOP inhibitor: inactive; WT yeast gro inh: inactive

What do the screens show for `Cc1ccc(/C=C2\C(=O)NC(=S)N(c3ccccc3F)C2=O)s1`?
RAM inhibit: inactive; L major viab: 100.6; CHOP inhibitor: 107.2; WT yeast gro inh: inactive

What do the screens show for `O=C(c1ccccc1)C1CCCN(Cc2nc(-c3cnccn3)no2)C1` (stereo not drawn)?
RAM inhibit: inactive; L major viab: inactive; CHOP inhibitor: inactive; WT yeast gro inh: inactive

Results for N[C@@H](Cc1c[nH]c2ccccc12)c1nnc(SCc2ccccc2)o1 ?
RAM inhibit: inactive; L major viab: inactive; CHOP inhibitor: inactive; WT yeast gro inh: inactive

How did CCOC(=O)C(O)(c1ccc(NC(=O)Oc2ccccc2)cc1)C(F)(F)F (stereo not drawn) do in these assays?
RAM inhibit: inactive; L major viab: inactive; CHOP inhibitor: inactive; WT yeast gro inh: inactive

Results for O=c1c2ccccc2[nH]c(=S)n1-c1ccc2c(c1)OCO2 ?
RAM inhibit: inactive; L major viab: inactive; CHOP inhibitor: inactive; WT yeast gro inh: 63.3

Results for N#CC(c1ccccc1)N1CCOCC1 (stereo not drawn) ?
CHOP inhibitor: inactive

What do the screens show for `c1ccc(NC2=NCCS2)cc1`?
CHOP inhibitor: inactive

How did CCOc1ccc(-c2cc(C)[n+](CCO)c(-c3ccc(OCC)cc3)c2)cc1 do in these assays?
RAM inhibit: inactive; L major viab: 99.1; CHOP inhibitor: inactive; WT yeast gro inh: inactive

How did CC1(C)CC(CCNCc2ccc3c(c2)OCO3)(Cc2ccccc2)CCO1 (stereo not drawn) do in these assays?
RAM inhibit: inactive; L major viab: 89.4; CHOP inhibitor: inactive; WT yeast gro inh: inactive

Results for CC(=O)N(C1=NCCCS1)c1ccc(Cl)cc1 ?
RAM inhibit: inactive; L major viab: 96.1; CHOP inhibitor: inactive; WT yeast gro inh: inactive

What do the screens show for `CCN(c1ccc(C(O)(C(=O)OC)C(F)(F)F)cc1)S(=O)(=O)c1ccccc1` (stereo not drawn)?
RAM inhibit: inactive; L major viab: 98.8; CHOP inhibitor: inactive; WT yeast gro inh: inactive

Results for CCOC(=O)c1c(C)n(Cc2ccccc2)c2ccc(OCC(O)Cn3nc(C)nc3C)cc12 (stereo not drawn) ?
RAM inhibit: inactive; L major viab: inactive; CHOP inhibitor: inactive; WT yeast gro inh: inactive

Results for CCOCCCNC(=O)CN1C2CCC1CC(O)(c1ccc(OC)cc1)C2 (stereo not drawn) ?
RAM inhibit: inactive; L major viab: inactive; CHOP inhibitor: inactive; WT yeast gro inh: inactive

What do the screens show for `CC(=O)OC1N=C(c2ccccc2)c2cc(Br)ccc2NC1=O` (stereo not drawn)?
RAM inhibit: inactive; L major viab: 84.9; CHOP inhibitor: inactive; WT yeast gro inh: inactive

Results for C=CCN1C(=O)NC(=O)/C(=C/c2cnc(SC)nc2)C1=O ?
RAM inhibit: inactive; L major viab: inactive; CHOP inhibitor: inactive; WT yeast gro inh: inactive

Results for Cc1oc(C(=O)Nc2ccc(O)cc2)cc1COc1ccccc1 ?
RAM inhibit: inactive; L major viab: inactive; CHOP inhibitor: inactive; WT yeast gro inh: inactive

What do the screens show for `CC(C(=O)c1ccccc1)N1C(=O)c2ccccc2C1=O` (stereo not drawn)?
RAM inhibit: inactive; L major viab: 75.4; CHOP inhibitor: inactive; WT yeast gro inh: inactive

How did Cc1ccc(-c2nc3ccccc3c(=O)n2-c2ccncc2)cc1 do in these assays?
RAM inhibit: inactive; L major viab: inactive; CHOP inhibitor: inactive; WT yeast gro inh: inactive

What do the screens show for `CS(=O)(=O)N1CCN(C(=N)N[N+](=O)[O-])CC1`?
RAM inhibit: inactive; L major viab: inactive; CHOP inhibitor: inactive; WT yeast gro inh: inactive

What do the screens show for `COc1ccc(C(=O)C2CCCN(Cc3ccon3)C2)cc1OC` (stereo not drawn)?
RAM inhibit: inactive; L major viab: inactive; CHOP inhibitor: inactive; WT yeast gro inh: inactive

Results for C[C@@H]1O[C@H](C[N+](C)(C)C)C[C@H]1O ?
CHOP inhibitor: inactive

Results for CCOc1ccc2nc(N=Nc3c(O)[nH]c(=O)[nH]c3=O)sc2c1 ?
CHOP inhibitor: inactive

How did CC12CNCC(C)(CNC1)C2O (stereo not drawn) do in these assays?
RAM inhibit: inactive; L major viab: inactive; CHOP inhibitor: 88.0; WT yeast gro inh: inactive

How did CSc1ncc(Cl)c(C(=O)O)n1 do in these assays?
RAM inhibit: inactive; L major viab: inactive; CHOP inhibitor: inactive; WT yeast gro inh: inactive

What do the screens show for `O=C(c1ccc(Cl)cc1)C1CCCN(Cc2cccc3ncccc23)C1` (stereo not drawn)?
RAM inhibit: inactive; L major viab: 80.6; CHOP inhibitor: inactive; WT yeast gro inh: inactive

How did CC(C)NP(=O)(NC(C)C)OP(=O)(NC(C)C)NC(C)C do in these assays?
CHOP inhibitor: inactive

Results for CN1CCC(N(C)c2nc(-c3ccccc3)nc3ccccc23)CC1 ?
RAM inhibit: inactive; L major viab: 100.5; CHOP inhibitor: inactive; WT yeast gro inh: inactive

Results for CC1=C(/C=C/c2ccccc2)CCN(C)C1 ?
RAM inhibit: inactive; L major viab: 98.6; CHOP inhibitor: inactive; WT yeast gro inh: inactive

How did CN(C)c1ccc(/C=C2/C(=N\O)C3CCN2CC3)cc1 do in these assays?
CHOP inhibitor: inactive

What do the screens show for `CCc1ccc(N2C(=O)NC(=O)/C(=C/c3cccn3CCOc3ccc(C)cc3)C2=O)cc1`?
RAM inhibit: inactive; L major viab: inactive; CHOP inhibitor: 90.0; WT yeast gro inh: inactive

How did CCOc1ccc(-n2c(O)c(N=Nc3c(C)n(C)n(-c4ccccc4)c3=O)c(=O)[nH]c2=O)cc1 do in these assays?
CHOP inhibitor: inactive

Results for CC1CN=C(NCCc2ccccc2)S1 (stereo not drawn) ?
RAM inhibit: inactive; L major viab: inactive; CHOP inhibitor: inactive; WT yeast gro inh: inactive
